Results as given in PubChem BioAssay AID1159580 (chemical genetic matrix, 2015).
Several values for one entry are separate records, joined by “and”; a condition that tells them apart may be missing. Equal entries are not always repeated. Screen size: about 5,500 compounds; about 2,000 (36%) were called active. Not shown: some 18% with an inconclusive outcome. Rule as the data show it: active = normalized growth mostly below about 0.91 (no sharp cut-off); inconclusive = no clear call, values can overlap the other calls; inactive = mostly above about 0.92. The list shows a part of the results.

Assay: chemical genetic growth profiling, strain panel (AID 1159580);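 also: tested at 20 µM; growth read once vehicle control cultures reached saturation at 30 °C; 1 = growth at the plate median or of vehicle wells; lower values mean less growth of the strain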
Conditions: S. cerevisiae deletion strains, growth OD

Measured: normalized growth

C=CCc1ccc(O)c(OC)c1
active: locus YBR231C, strain swc5, hits give low values 0.907 | locus YDL192W, strain arf1, hits give low values 0.896 | locus YEL061C, strain CIN8, hits give low values 0.923 | locus YER155C, strain BEM2 (second series), hits give low values 0.789 | locus YJL168C, strain set2, hits give low values 0.929
inactive: locus YAL013W, strain DEP1, hits give low values 0.971 | locus YAL021C, strain ccr4, hits give low values 1.01 | locus YAL026C, strain drs2, hits give low values 1 | locus YAL030W, strain snc1, hits give low values 0.989 | locus YBL061C, strain skt5, hits give low values 0.986 | locus YBR009C, strain hhf1, hits give low values 1.02 | locus YBR021W, strain FUR4, hits give low values 1.05 | locus YBR023C, strain chs3, hits give low values 1 | locus YBR171W, strain sec66, hits give low values 0.994 | locus YBR229C, strain ROT2, hits give low values 0.94 | locus YBR279W, strain paf1, hits give low values 0.997 | locus YCL011C, strain gbp2, hits give low values 1.01 | locus YCL016C, strain dcc1, hits give low values 1.01 | locus YCL029C, strain bik1, hits give low values 0.949 | locus YCL061C, strain MRC1, hits give low values 1.01 | locus YCL069W, strain vba3, hits give low values 0.993 | locus YCR088W, strain abp1, hits give low values 0.984 | locus YDL005C, strain med2, hits give low values 1.01 | locus YDL035C, strain GPR1, hits give low values 0.992 | locus YDL040C, strain nat1, hits give low values 0.98 | locus YDL074C, strain BRE1, hits give low values 0.967 | locus YDL101C, strain DUN1, hits give low values 0.961 | locus YDL185W, strain tfp1, hits give low values 0.975 | locus YDR001C, strain nth1, hits give low values 0.982 | locus YDR069C, strain doa4, hits give low values 1 | locus YDR101C, strain arx1, hits give low values 0.947 | locus YDR137W, strain rgp1, hits give low values 0.978 | locus YDR150W, strain NUM1, hits give low values 0.938 | locus YDR159W, strain sac3, hits give low values 0.949 | locus YDR162C, strain NBP2, hits give low values 0.967 | locus YDR195W, strain ref2 0.925 | locus YDR297W, strain sur2, hits give low values 0.988 | locus YDR318W, strain mcm21, hits give low values 0.925 | locus YDR334W, strain swr1, hits give low values 0.983 | locus YDR335W, strain msn5, hits give low values 0.996 | locus YDR388W, hits give low values 0.944 | locus YDR392W, strain spt3, hits give low values 0.841 | locus YDR502C, strain sam2, hits give low values 0.956 | locus YEL003W, strain gim4, hits give low values 0.994 | locus YEL037C, strain rad23, hits give low values 0.989 | locus YEL061C, strain CIN8 (second series), hits give low values 0.992 | locus YER015W, strain faa2, hits give low values 0.995 | locus YER016W, strain bim1, hits give low values 0.994 | locus YER110C, hits give low values 0.908 | locus YER111C, strain swi4, hits give low values 0.996 | locus YER155C, strain BEM2, hits give low values 0.93 | locus YER167W, strain BCK2, hits give low values 0.911 | locus YFR010W, strain ubp6, hits give low values 0.999 | locus YGL078C, strain dbp3, hits give low values 0.984 | locus YGL086W, strain mad1, hits give low values 0.942 | locus YGL167C, strain pmr1, hits give low values 0.984 | locus YGL173C, strain kem1, hits give low values 1 | locus YGL227W, strain vid30, hits give low values 0.994 | locus YGL240W, strain doc1, hits give low values 0.955 | locus YGL248W, strain PDE1, hits give low values 0.937 | locus YGL253W, strain hxk2, hits give low values 0.994 | locus YGR078C, strain PAC10, hits give low values 0.929 | locus YGR135W, strain pre9, hits give low values 0.926 | locus YGR252W, strain gcn5, hits give low values 1.19 | locus YHR013C, strain ard1, hits give low values 0.997 | locus YHR027C, strain rpn1, hits give low values 1 | locus YHR030C, strain SLT2, hits give low values 0.942 and 0.988 | locus YHR079C, strain IRE1 (second series), hits give low values 0.927 | locus YHR079C, strain IRE1, hits give low values 0.975 | locus YHR094C, strain hxt1, hits give low values 0.939 | locus YHR129C, strain ARP1, hits give low values 0.931 | locus YHR142W, strain chs7, hits give low values 1.01 | locus YHR200W, strain rpn10, hits give low values 0.937 | locus YIL066C, strain RNR3, hits give low values 0.921 | locus YIL073C, strain SPO22, hits give low values 0.947 | locus YIL125W, strain kgd1, hits give low values 0.942 | locus YIR030C, strain dcg1, hits give low values 0.929 | locus YJL092W, strain hpr5, hits give low values 0.987 | locus YJL095W, strain BCK1 (second series), hits give low values 0.992 | locus YJL095W, strain BCK1, hits give low values 0.937 and 0.962 | locus YJL115W, strain asf1, hits give low values 0.982 | locus YJL129C, strain trk1, hits give low values 0.979 | locus YJL134W, strain LCB3, hits give low values 0.937 | locus YJL154C, strain vps35, hits give low values 0.996 | locus YJL164C, strain tpk1, hits give low values 1.02 | locus YJL166W, strain qcr8, hits give low values 1.03 | locus YJL187C, strain SWE1 (second series), hits give low values 0.978
